Data: PubChem BioAssay (NCI)
Several values for one entry are separate records, joined by “and”; a condition that tells them apart may be missing. Identical values can stand only once. Compounds without any hit were thinned out: in the full panel of roughly 83,000, 20% have a hit.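 Values shown are percent growth following 48 h exposure of cells in 96-well plates to a single concentration of compound; below 10 was considered active.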 Activity calls are given as the source filed them.

What was measured:
Assay in all cases: NCI-60 one-dose screen, 48 h (100 = growth as untreated, 0 = no growth, -100 = all killed)
Settings in all cases: 10 µM unless noted
NCI-H23 lung = tested on: NCI-H23 lung
NCI-H226 lung = tested on: NCI-H226 lung
NCI-H322M lung = tested on: NCI-H322M lung
HOP-62 NSCLC = tested on: HOP-62 NSCLC
NCI-H460 lung = tested on: NCI-H460 lung
HOP-92 NSCLC = tested on: HOP-92 NSCLC
NCI-H522 lung = tested on: NCI-H522 lung
A549/ATCC NSCLC = tested on: A549/ATCC NSCLC
786-0 renal = tested on: 786-0 renal
COLO 205 colon = tested on: COLO 205 colon
DU-145 prostate = tested on: DU-145 prostate
K-562 leukemia = tested on: K-562 leukemia
MALME-3M melanoma = tested on: MALME-3M melanoma
MDA-MB-231 breast = tested on: MDA-MB-231 breast
RXF 393 renal = tested on: RXF 393 renal
SF-268 CNS = tested on: SF-268 CNS
SF-295 CNS = tested on: SF-295 CNS
SF-539 CNS = tested on: SF-539 CNS
UACC-257 melanoma = tested on: UACC-257 melanoma
M14 melanoma = tested on: M14 melanoma

Measured: growth

CN(C)C(=S)SSC(=S)N(C)C
inactive: NCI-H23 lung 98.9% and 138% | NCI-H226 lung 99.3% and 110% | NCI-H322M lung 75.3% and 94.9% | HOP-62 NSCLC 111% and 112% | HOP-92 NSCLC 102% | NCI-H522 lung 25.3% and 24.4% | A549/ATCC NSCLC 80% and 71.6% | 786-0 renal 107% and 101% | COLO 205 colon 63.1% and 70.6% | DU-145 prostate 105% and 125% | K-562 leukemia 105% | MALME-3M melanoma 65.5% and 90.9% | MDA-MB-231 breast 112% and 98.5% | RXF 393 renal 104% and 128% | SF-268 CNS 102% and 113% | SF-295 CNS 75% and 96.9% | SF-539 CNS 100% and 112% | UACC-257 melanoma 77.7% and 103% | M14 melanoma 93% and 100%
-20.9% (active) and 92.9% (inactive): NCI-H460 lung

O=[N+]([O-])c1cc(Cl)c(Cl)cc1Cl
inactive: NCI-H23 lung 105% and 107% | NCI-H226 lung 114% and 108% | NCI-H322M lung 116% and 123% | HOP-62 NSCLC 112% and 107% | NCI-H460 lung 110% and 108% | HOP-92 NSCLC 110% | NCI-H522 lung 134% and 110% | A549/ATCC NSCLC 88.7% and 111% | 786-0 renal 111% and 112% | COLO 205 colon 117% and 106% | DU-145 prostate 111% and 121% | K-562 leukemia 114% and 110% | MALME-3M melanoma 115% and 126% | MDA-MB-231 breast 99.7% and 124% | RXF 393 renal 142% and 111% | SF-268 CNS 105% and 114% | SF-295 CNS 97.8% and 112% | SF-539 CNS 82.4% and 102% | UACC-257 melanoma 80.1% and 111% | M14 melanoma 102% and 114%

Cc1cc[c-]cc1.Fc1c[c-]c(-c2ccccn2)c(F)c1.N#CCC[PH+](CCC#N)c1ccccc1.[Pt+2]
inactive: NCI-H23 lung 34.3% | NCI-H226 lung 72.3% | NCI-H322M lung 79.4% | HOP-62 NSCLC 116% | NCI-H460 lung 43.1% | HOP-92 NSCLC 16.3% | NCI-H522 lung 16% | A549/ATCC NSCLC 50.5% | 786-0 renal 48.9% | COLO 205 colon 12.5% | DU-145 prostate 57.6% | K-562 leukemia 11.6% | MDA-MB-231 breast 13.7% | SF-268 CNS 46% | SF-295 CNS 85.2% | SF-539 CNS 48.3% | UACC-257 melanoma 62.4% | M14 melanoma 21.9%
active: MALME-3M melanoma 0.385% | RXF 393 renal -36%

Cc1cc2c(cc1-c1ccnc(/C=C/C(=O)O)c1)C(C)(C)CCC2(C)C
inactive: NCI-H23 lung 88.1% | NCI-H226 lung 78.8% | NCI-H322M lung 106% | HOP-62 NSCLC 96.8% | NCI-H460 lung 85.3% | HOP-92 NSCLC 56.5% | NCI-H522 lung 76.2% | A549/ATCC NSCLC 77.1% | 786-0 renal 79.6% | COLO 205 colon 124% | DU-145 prostate 105% | K-562 leukemia 85.5% | MALME-3M melanoma 64.8% | MDA-MB-231 breast 75.5% | RXF 393 renal 79.4% | SF-268 CNS 86.6% | SF-295 CNS 88.6% | SF-539 CNS 78.2% | UACC-257 melanoma 87.4% | M14 melanoma 78.2%

C=CC[PH+](c1ccccc1)c1ccccc1.C=CC[PH+](c1ccccc1)c1ccccc1.[Pt+2].[S-]c1nc2ccccc2[nH]1.[S-]c1nc2ccccc2[nH]1
active: NCI-H23 lung -12.4% | NCI-H226 lung -20.6% | NCI-H322M lung 6.44% | HOP-62 NSCLC -0.445% | NCI-H460 lung -6.83% | HOP-92 NSCLC -44.3% | NCI-H522 lung -44.2% | A549/ATCC NSCLC -3.29% | 786-0 renal -4.36% | COLO 205 colon -36.7% | K-562 leukemia 4.86% | MALME-3M melanoma -72.8% | MDA-MB-231 breast -44.3% | RXF 393 renal -0.0777% | SF-268 CNS 1.83% | SF-295 CNS -9.49% | SF-539 CNS -28.6% | UACC-257 melanoma -25.7% | M14 melanoma -18.6%
inactive: DU-145 prostate 15.1%

Cc1ccc(S(=O)(=O)n2cc([C@@]3(O)C[C@H](CSC#N)OC3=O)c3ccccc32)cc1
inactive: NCI-H23 lung 82% | NCI-H226 lung 85.3% | NCI-H322M lung 106% | HOP-62 NSCLC 100% | NCI-H460 lung 86.3% | NCI-H522 lung 86.3% | A549/ATCC NSCLC 70.6% | 786-0 renal 95.6% | COLO 205 colon 59.2% | DU-145 prostate 43.9% | K-562 leukemia 48.5% | MALME-3M melanoma 61.7% | MDA-MB-231 breast 55.3% | RXF 393 renal 50.9% | SF-268 CNS 72.4% | SF-295 CNS 94.8% | SF-539 CNS 51.2% | UACC-257 melanoma 96.1% | M14 melanoma 66.2%
active: HOP-92 NSCLC -28.2%
